Reference: PubChem BioAssay (NCATS)
Inconclusive results are not listed. Calls of active or inactive are those of the source. Unless noted, calls come from the whole dose curve; as a rule, active = well fitted curve in either direction with a large enough effect (not every such curve was filed as active); inconclusive = small, poorly fitted or top-dose-only effect, or another doubt; inactive = flat fitted curve, though single readings scatter.

Tests used:
[1] = AP1 Signaling Pathway (AID 357); settings: ME-180 AP-1-bla reporter, EGF-induced, beta-lactamase ratio, 5 h; at 7.69 µM (top of the series) unless noted;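 note: ME-180 reporter cells stimulated with EGF at its EC50 level; % is set by controls: 0 for no effect and ±100 for the full control effect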
Outline: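 In this screen, ME-180 cells in Opti-MEM with 0.5% dialyzed FBS received EC50 EGF and compound titrations for 5 h. AP-1 reporter beta-lactamase was detected via CCF4 ratio, giving AC50 for positive and negative modulators.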

[2] = target: Cytochrome P450 1A2 (Homo sapiens) (UniProt P05177); assay: p450-cyp1a2 (AID 410; calls by dose curve; note: potency is the fitted concentration of half-maximal effect;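 for activity change, negative = inhibition: -100% = full effect of reference inhibitor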)
Outline: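 Human CYP1A2 (20nM) demethylated Luciferin-ME at its Km (100uM) in 100mM KPO4. After 10 min compound preincubation, NADPH regeneration ran the reaction 60 min at room temperature. Luciferin was read by luminescence, normalized to 57 uM furafylline.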

[3] = NFAT Signaling Pathway (AID 444); settings: Jurkat NFAT-bla M1, carbachol, beta-lactamase ratio, 5 h; at 7.69 µM (top of the series) unless noted;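 note: carbachol stimulus at about its EC50 of 1 µM final; % is set by controls: 0 for no effect and ±100 for the full control effect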
Outline: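 Read-out: CCF4 FRET ratio (460 nm/530 nm) after 1 h RT dye loading, used for %activity and AC50 from titration series. Cells: Jurkat NFAT-β-lactamase/M1 line, treated with compound plus 1 uM carbachol for 5 h, 37 °C.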

[4] = target: Glucocorticoid receptor (Homo sapiens) (UniProt P04150); assay: GR-EFC Redistribution (AID 451; calls by dose curve; note: potency is the fitted concentration of half-maximal effect); settings: CHO-K1 GR-EFC translocation, beta-gal luminescence, 2 h
Outline: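 Translocation of GR-ED fusion to nuclear EA restores b-gal, read by luminescence after 1 h room-temperature detection. Engineered CHO-K1 biosensor cells, 1,000/well, exposed 2 h at 37 C to titrations up to 46 uM final.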

[5] = target: Mitogen-activated protein kinase 10 (Mus musculus) (UniProt Q61831); assay: JNK3 AlphaScreen Assay (AID 530);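 note: kinase came from lysate of stimulated human HepG2 cells; signal reports phosphorylation of biotinylated GST-cJun 1-79 at Ser73 with 10 µM ATP; % is set by controls: 0 for no effect and ±100 for the full control effect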
Outline: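 Room-temperature AlphaScreen kinase assay; pre-activated HepG2 lysate as JNK3 source, biotin-GST-cJun(1-79) substrate, 10 uM ATP, compound 15 min preincubation.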

[6] = target: 3',5'-cyclic-AMP phosphodiesterase 4B (Homo sapiens) (UniProt Q07343); assay: qHTS Assay for Inhibitors of PDE-IV (AID 607; active = well fitted activation curve with a large enough effect in the main read-out, with a control signal flat, not every such curve was filed as active; note: % of control where 0% means no effect)
Outline: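 HEK293 ACTOne cells with CNG channel (1000/well), endogenous PDE4; membrane potential dye, compounds up to 22.9 uM final. Fluorescence Ex 535/Em 590; RO 20-1724 (100 uM final) as reference.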

[7] = target: Cytochrome P450 2C9 (Homo sapiens) (UniProt P11712); assay: qHTS Assay for Inhibitors and Substrates of Cytochrome P450 2C9 (AID 883; active = well fitted curve in the direction sought with a large enough effect; an effect the other way counts as inactive or inconclusive; note: nearly all actives have a fitted effect of over 60% in size; note: potency is the fitted concentration of half-maximal effect)
Outline: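 Turnover of Luciferin-H (100uM, KM) by 10nM human CYP2C9 was measured over 60 min at 37C with NADPH regeneration; inhibitors and some substrates reduce luminescence. Data normalized to sulphaphenazole 57uM.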

[8] = target: Cytochrome P450 3A4 (Homo sapiens) (UniProt P08684); assay: qHTS Assay for Inhibitors and Substrates of Cytochrome P450 3A4 (AID 884; active = well fitted curve in the direction sought with a large enough effect; an effect the other way counts as inactive or inconclusive; note: potency is the fitted concentration of half-maximal effect; nearly all actives have a fitted effect of over 50% in size)
Outline: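 20 nM human CYP3A4 with 25 uM Luciferin-PPXE (at KM) in 200 mM KPO4, preincubated 10 min with compound; NADPH regeneration started a 60 min RT reaction. Luciferin detected by luminescence, normalized to 57 uM ketoconazole as full inhibition.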

[9] = target: Cytochrome P450 3A4 (Homo sapiens) (UniProt P08684); assay: qHTS Assay for Activators of Cytochrome P450 3A4 (AID 885; active = well fitted curve in the direction sought with a large enough effect; an effect the other way counts as inactive or inconclusive; note: nearly all actives have a fitted effect of over 65% in size)
Outline: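 Human CYP3A4 (20 nM) with Luciferin-PPXE at 25 uM (its KM) in 200 mM KPO4; 10 min compound preincubation, then NADPH regeneration and 60 min reaction at RT. Luciferin read by luminescence; normalized to 57 uM ketoconazole full inhibition.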

[10] = qHTS Assay for Lipid Storage Modulators (AID 1519; calls by dose curve); settings: Drosophila S3 cells, BODIPY lipid droplet/cell ratio, laser cytometry, cells loaded with oleic acid; for activity change, negative = inhibition: at 57.5 µM (top of the series)
Outline: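 Cells seeded at 5,000 per well were treated with compounds over a concentration series and loaded with oleic acid (400 uM, as added). Lipid droplet fluorescence (488 nm excitation, 500-530 nm channel) was read by laser-scanning cytometry and normalized to 20 uM Triacsin C.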

[11] = Primary qHTS for small molecule stabilizers of the endoplasmic reticulum resident proteome: Secreted ER Calcium Modulated Protein (SERCaMP) assay (AID 1508630; active = well fitted curve in the direction sought with a large enough effect; an effect the other way counts as inactive or inconclusive; note: % is set by controls: 0 for no effect and ±100 for the full control effect)
Outline: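 GLuc-SERCaMP-expressing SH-SY5Y cells, pretreated 16 h with compound, are challenged with thapsigargin to empty ER calcium stores; after 4 h, coelenterazine is added directly to the medium and luminescence is imaged.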

[12] = target: Lysosomal acid glucosylceramidase (Homo sapiens) (UniProt P04062); assay: Glucocerebrosidase-p2 (AID 348; in the data active = potency below about 10 µM; note: potency is the fitted concentration of half-maximal effect); settings: purified GBA, blue fluorogenic substrate, 40 min
Outline: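 Compounds titrated from 0.6 nM upwards against 0.2 nM enzyme in pH 5.9 citric acid/KH2PO4, taurocholate, tween-20; blue fluorogenic substrate 80 uM, 40 min room temperature, stopped and read Ex 365/Em 440 for AC50.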

[13] = Stat Signaling Pathway (AID 446); settings: ME-180 SIE beta-lactamase reporter, IL-6 stimulated, 5 h; at 7.69 µM (top of the series) unless noted
Outline: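 ME-180 cells carrying a SIE-driven beta-lactamase reporter are stimulated with 40 pM IL-6 for 5 h at 37C in the presence of compound. The 460/530 nm FRET substrate ratio is read after 2.5 h at RT. Data are normalised to 300 pM IL-6 and to 125 nM JAK inhibitor controls.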

[14] = target: Glucocorticoid receptor (Homo sapiens) (UniProt P04150); assay: GR-GFP Redistribution (AID 450;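 active = compounds whose dose series gives a full or clear partial fitted curve of increased nuclear translocation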; note: potency is the fitted concentration of half-maximal effect); settings: U2OS GR-GFP nuclear translocation, laser cytometry, 2 h
[15] = Confirmation and Secondary Assay for Modulators of Hemoglobin Beta Chain Splicing at IVS2 654 locus (AID 910; active = well fitted curve in the direction sought with a large enough effect; an effect the other way counts as inactive or inconclusive;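 note: HeLa cells stably carrying EGFP split by mutant beta-globin IVS2-654 intron; per-well total GFP intensity by laser scanning cytometry after 2-day treatment; % of control where 0% means no effect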)
Outline: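 Readout: per-well total peak green fluorescence (488 nm ex, 500–520 nm em) from objects 5–250 µm, reflecting correct splicing of an EGFP-654 reporter. Compounds were applied for 2 days at 37 °C to overnight-plated HeLa EGFP-654 cells; controls were DMSO and 500 nM IVS2-654 PNA.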

[16] = Confirmation and Secondary Assay for Modulators of Hemoglobin Beta Chain Splicing at IVS2 705 locus (AID 930; active = well fitted curve in the direction sought with a large enough effect; an effect the other way counts as inactive or inconclusive;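 note: HeLa cells stably expressing the EGFP-705 splicing reporter; GFP fluorescence per well restored by corrected splicing of the IVS2-705 intron in EGFP; % of control where 0% means no effect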)
Outline: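 Per-well GFP, captured at 1 x 8 µm resolution with 488 nm excitation, served as the read-out for HeLa EGFP-705 cells incubated 2 days with test compound versus DMSO.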

[17] = target: Ubiquitin carboxyl-terminal hydrolase 1 (Homo sapiens) (UniProt O94782); assay: Inhibitors of USP1/UAF1: Pilot qHTS (AID 504865; active = well fitted curve in the direction sought with a large enough effect; an effect the other way counts as inactive or inconclusive;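 note: rhodamine fluorescence freed from ubiquitin-rhodamine substrate followed over time; top concentration of the series differs between compounds; % is set by controls: 0 for no effect and ±100 for the full control effect; nearly all actives have a fitted effect of over 35% in size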)
Outline: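 In 50mM HEPES pH 7.8 containing 0.5mM EDTA, 1mM TCEP, 0.1 mg/ml BSA and 0.01% Tween-20, 1nM USP1/UAF1 is exposed to compound for 15 min, then Ub-Rho (150nM final) is added and fluorescence is read over time.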

[18] = target: Cytochrome P450 2C19 (Homo sapiens) (UniProt P33261); assay: qHTS Assay for Inhibitors and Substrates of Cytochrome P450 2C19 (AID 899; active = well fitted curve in the direction sought with a large enough effect; an effect the other way counts as inactive or inconclusive; note: % is set by controls: 0 for no effect and ±100 for the full control effect; nearly all actives have a fitted effect of over 60% in size)
Outline: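 Reactions contain 5nM enzyme, 10uM Luciferin-H EGE (KM) and 50mM KPO4; compound preincubates 10 min at 37C, NADPH regeneration starts turnover for 60 min. Luminescence after detection reagent gives activity.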

[19] = qHTS Assay for Identification of Small Molecule Agonists for Hypoxia Response Element Signaling Pathway (AID 914; active = well fitted activation curve with a large enough effect in the signal ratio, with a control signal flat, not every such curve was filed as active; the % refers to the signal ratio; note: % of control where 0% means no effect); settings: ME-180 (cervical carcinoma) HRE-bla reporter, beta-lactamase ratio, CoCl2, 17 h; activation: stronger effect = higher value
Outline: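 In Opti-MEM containing 0.5% dialyzed FBS and 10 mM HEPES, ME-180 HRE-bla cells received a compound titration and EC50 CoCl2. They were incubated 17 hours, then CCF4-loaded 2.5 hours at room temperature before ratio reading.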

[20] = target: Dual specificity protein kinase CLK4 (Homo sapiens) (UniProt Q9HAZ1); assay: qHTS Assay for Inhibitors of CDC-like Kinase 4 (ADP-Glo Assay) (AID 1771; active = well fitted curve in the direction sought with a large enough effect; an effect the other way counts as inactive or inconclusive; note: % is set by controls: 0 for no effect and ±100 for the full control effect; nearly all actives have a fitted effect of over 70% in size)
Outline: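 Clk4 (25 nM) was incubated 1 hr at room temperature with 100 uM RS repeat peptide and 1 uM ATP in buffer with 2 mM MgCl2, 0.5 mM EGTA, 2.5 mM DTT. ADP formed was quantified by ADP-Glo luminescence.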

[21] = target: Cytochrome P450 2D6 (Homo sapiens) (UniProt P10635); assay: qHTS Assay for Inhibitors and Substrates of Cytochrome P450 2D6 (AID 891; active = well fitted curve in the direction sought with a large enough effect; an effect the other way counts as inactive or inconclusive; note: potency is the fitted concentration of half-maximal effect; nearly all actives have a fitted effect of over 60% in size)
Outline: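 Human CYP2D6 (5 nM) with 30 uM Luciferin-ME EGE (at Km) in 100 mM KPO4, compound preincubated 10 min, then NADPH regeneration system for 60 min at room temperature. Luciferin read by luminescence; normalized to 1.43 uM quinidine.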

[22] = measured here: cell count channel max response
[23] = measured here: lipid channel max response

Chain of Lysosomal acid glucosylceramidase (Homo sapiens) (P04062 whole entry, looked up): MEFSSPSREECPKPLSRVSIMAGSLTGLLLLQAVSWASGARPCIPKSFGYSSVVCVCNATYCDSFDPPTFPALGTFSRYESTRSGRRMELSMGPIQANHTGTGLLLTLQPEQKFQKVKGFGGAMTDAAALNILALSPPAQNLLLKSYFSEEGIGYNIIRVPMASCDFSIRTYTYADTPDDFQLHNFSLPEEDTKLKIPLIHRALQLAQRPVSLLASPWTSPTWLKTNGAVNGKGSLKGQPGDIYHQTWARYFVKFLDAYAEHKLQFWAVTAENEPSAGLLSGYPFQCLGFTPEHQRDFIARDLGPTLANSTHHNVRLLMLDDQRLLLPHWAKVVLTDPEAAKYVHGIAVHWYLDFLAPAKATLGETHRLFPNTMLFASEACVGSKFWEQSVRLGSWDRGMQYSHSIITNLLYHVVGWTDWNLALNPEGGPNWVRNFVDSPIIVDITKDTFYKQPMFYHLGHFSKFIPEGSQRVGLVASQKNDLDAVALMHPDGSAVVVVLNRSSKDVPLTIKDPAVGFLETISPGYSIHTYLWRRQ
Chain of Ubiquitin carboxyl-terminal hydrolase 1 (Homo sapiens) (O94782 whole entry, looked up): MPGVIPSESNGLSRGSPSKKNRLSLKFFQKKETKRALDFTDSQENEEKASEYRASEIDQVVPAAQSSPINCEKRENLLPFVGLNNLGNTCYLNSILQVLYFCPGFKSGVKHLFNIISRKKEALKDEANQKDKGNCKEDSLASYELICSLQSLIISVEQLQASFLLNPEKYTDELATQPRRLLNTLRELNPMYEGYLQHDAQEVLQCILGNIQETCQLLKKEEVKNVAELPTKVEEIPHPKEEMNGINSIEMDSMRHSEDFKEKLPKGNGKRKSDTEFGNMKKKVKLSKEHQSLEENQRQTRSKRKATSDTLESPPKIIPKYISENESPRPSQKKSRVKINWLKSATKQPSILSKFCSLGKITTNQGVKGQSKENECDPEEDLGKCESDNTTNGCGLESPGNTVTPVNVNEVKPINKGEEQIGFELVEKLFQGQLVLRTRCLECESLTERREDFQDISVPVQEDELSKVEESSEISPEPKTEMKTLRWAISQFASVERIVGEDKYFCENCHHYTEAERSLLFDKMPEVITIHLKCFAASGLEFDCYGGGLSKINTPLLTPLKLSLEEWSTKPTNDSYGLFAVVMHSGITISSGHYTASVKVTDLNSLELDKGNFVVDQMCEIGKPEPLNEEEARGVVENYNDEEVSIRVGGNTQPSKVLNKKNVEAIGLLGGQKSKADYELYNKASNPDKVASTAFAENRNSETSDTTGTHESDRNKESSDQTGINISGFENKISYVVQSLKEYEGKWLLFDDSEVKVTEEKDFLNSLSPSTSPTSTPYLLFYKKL
Chain of Cytochrome P450 1A2 (Homo sapiens) (P05177 whole entry, looked up): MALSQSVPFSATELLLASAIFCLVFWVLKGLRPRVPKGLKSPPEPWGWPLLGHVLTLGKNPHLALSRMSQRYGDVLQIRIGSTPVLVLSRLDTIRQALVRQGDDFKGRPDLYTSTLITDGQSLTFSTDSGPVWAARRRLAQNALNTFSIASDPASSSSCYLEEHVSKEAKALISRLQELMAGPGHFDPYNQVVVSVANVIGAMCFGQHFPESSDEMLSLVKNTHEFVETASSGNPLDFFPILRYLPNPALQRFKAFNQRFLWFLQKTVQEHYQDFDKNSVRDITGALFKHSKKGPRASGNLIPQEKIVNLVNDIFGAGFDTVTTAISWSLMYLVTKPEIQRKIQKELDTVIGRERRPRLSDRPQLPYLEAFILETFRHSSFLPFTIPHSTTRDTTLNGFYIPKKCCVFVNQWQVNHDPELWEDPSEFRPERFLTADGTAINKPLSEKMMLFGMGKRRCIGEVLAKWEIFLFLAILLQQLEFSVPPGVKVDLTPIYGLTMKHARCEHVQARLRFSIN
Chain of 3',5'-cyclic-AMP phosphodiesterase 4B (Homo sapiens) (Q07343 whole entry, looked up): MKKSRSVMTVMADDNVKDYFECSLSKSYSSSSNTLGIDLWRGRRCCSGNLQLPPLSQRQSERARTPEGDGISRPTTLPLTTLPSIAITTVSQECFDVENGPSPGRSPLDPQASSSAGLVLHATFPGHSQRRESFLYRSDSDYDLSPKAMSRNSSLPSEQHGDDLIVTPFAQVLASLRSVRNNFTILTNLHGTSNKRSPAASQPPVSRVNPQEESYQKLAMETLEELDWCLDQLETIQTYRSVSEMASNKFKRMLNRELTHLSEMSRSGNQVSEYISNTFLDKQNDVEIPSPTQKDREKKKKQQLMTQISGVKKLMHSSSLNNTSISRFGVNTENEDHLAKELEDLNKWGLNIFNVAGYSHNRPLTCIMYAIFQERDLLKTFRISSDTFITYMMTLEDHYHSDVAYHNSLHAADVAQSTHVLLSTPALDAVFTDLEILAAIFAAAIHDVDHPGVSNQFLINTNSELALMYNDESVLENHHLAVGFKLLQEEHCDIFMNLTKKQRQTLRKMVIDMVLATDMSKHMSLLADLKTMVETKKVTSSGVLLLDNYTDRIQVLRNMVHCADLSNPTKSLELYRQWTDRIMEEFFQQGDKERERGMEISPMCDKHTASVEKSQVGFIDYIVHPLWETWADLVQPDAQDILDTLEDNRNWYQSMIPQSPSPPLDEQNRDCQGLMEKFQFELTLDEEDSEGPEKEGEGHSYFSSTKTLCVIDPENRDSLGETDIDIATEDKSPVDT
Chain of Cytochrome P450 3A4 (Homo sapiens) (P08684 whole entry, looked up): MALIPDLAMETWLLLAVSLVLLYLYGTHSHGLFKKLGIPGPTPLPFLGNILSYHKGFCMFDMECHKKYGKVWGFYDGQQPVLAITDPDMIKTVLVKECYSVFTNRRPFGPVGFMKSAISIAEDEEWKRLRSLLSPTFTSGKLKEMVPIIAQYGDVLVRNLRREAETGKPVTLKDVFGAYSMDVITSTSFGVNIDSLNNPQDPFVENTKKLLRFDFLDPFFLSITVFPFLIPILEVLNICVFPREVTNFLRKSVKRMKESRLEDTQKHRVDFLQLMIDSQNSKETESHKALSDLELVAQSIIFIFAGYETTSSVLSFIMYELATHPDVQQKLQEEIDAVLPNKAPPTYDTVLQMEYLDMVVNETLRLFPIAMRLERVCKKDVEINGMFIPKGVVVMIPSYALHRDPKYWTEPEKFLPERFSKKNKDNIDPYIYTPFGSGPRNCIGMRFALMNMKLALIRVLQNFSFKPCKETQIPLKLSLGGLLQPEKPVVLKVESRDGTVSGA
Chain of Glucocorticoid receptor (Homo sapiens) (P04150 whole entry, looked up, the tested form may be a part): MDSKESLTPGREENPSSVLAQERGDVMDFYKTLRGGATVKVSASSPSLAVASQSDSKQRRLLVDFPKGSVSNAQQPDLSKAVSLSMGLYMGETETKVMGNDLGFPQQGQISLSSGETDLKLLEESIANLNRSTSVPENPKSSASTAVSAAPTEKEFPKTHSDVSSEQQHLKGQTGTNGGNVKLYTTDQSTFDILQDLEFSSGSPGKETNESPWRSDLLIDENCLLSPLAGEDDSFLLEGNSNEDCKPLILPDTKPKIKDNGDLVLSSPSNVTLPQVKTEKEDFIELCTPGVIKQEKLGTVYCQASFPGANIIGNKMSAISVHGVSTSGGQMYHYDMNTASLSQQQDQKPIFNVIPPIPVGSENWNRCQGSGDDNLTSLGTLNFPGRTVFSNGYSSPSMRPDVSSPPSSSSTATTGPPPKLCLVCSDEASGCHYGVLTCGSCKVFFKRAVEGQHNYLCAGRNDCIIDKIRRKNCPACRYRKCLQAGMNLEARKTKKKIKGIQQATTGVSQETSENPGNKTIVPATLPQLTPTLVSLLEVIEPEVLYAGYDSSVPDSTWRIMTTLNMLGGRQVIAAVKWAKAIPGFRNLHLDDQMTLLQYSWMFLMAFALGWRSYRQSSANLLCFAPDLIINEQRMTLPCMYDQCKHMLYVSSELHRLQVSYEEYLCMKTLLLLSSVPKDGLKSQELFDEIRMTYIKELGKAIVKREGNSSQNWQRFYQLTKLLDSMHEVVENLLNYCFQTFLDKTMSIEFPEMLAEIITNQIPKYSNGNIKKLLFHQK
Chain of Cytochrome P450 2C9 (Homo sapiens) (P11712 whole entry, looked up): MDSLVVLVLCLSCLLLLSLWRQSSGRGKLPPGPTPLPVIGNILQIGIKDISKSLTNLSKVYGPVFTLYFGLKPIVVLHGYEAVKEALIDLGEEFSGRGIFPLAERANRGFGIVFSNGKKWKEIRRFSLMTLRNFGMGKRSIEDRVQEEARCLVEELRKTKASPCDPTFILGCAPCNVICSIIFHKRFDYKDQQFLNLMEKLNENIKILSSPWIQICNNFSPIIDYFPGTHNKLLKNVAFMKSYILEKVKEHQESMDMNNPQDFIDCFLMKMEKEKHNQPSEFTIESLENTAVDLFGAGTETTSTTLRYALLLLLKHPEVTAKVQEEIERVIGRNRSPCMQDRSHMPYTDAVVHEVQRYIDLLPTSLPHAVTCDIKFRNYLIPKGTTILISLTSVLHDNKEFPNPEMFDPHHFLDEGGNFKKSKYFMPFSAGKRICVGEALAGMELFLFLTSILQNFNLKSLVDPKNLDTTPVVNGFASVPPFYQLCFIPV
Chain of Cytochrome P450 2C19 (Homo sapiens) (P33261 whole entry, looked up): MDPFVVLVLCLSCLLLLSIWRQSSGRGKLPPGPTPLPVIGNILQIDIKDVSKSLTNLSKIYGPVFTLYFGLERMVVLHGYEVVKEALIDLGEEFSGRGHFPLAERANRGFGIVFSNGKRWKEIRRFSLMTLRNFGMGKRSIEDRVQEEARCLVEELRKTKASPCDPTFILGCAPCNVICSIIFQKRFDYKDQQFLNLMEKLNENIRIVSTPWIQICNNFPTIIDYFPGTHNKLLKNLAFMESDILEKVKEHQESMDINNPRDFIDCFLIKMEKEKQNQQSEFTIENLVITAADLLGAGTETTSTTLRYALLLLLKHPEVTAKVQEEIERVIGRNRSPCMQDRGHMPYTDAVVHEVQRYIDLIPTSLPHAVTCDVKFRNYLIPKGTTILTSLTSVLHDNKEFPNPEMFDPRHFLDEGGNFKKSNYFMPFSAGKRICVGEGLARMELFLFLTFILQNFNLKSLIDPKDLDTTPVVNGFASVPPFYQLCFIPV

O=C(Nc1cccc(F)c1)N1CCCC2(CCN(C(=O)c3ccncc3)CC2)C1
19.3%: max response [10, 22]
28.5%: max response [10, 23]
inactive: activity change, negative = inhibition [1] -4.33% | activity change, negative = inhibition [3] -19.9% | Potency [4] > 46 µM | outcome [5] | Potency [6] | Potency [9] | activity change, negative = inhibition [10] 6.14% | Potency [11]
active: Potency [2] 12.6 µM | Potency [7] 0.0794 µM | Potency [8] 6.31 µM

CN(C)Cc1ccccc1-c1nccc(N(C)C)n1
inactive: Potency [12] > 11.4 µM | activity change, negative = inhibition [1] 23.3% | activity change, negative = inhibition [3] -0.313% | activity, negative = inhibition [13] 10.1% | Potency [14] > 46 µM | Potency [4] > 46 µM | outcome [5] | Potency [6] | Potency [9] | outcome [15] | outcome [16] | Potency [17] | Potency [11]
active: Potency [2] 12.6 µM

CNc1ccnc(-c2c(C)noc2C)n1
active: Potency [2] 1.26 µM
inactive: Potency [12] > 11.4 µM | activity change, negative = inhibition [1] 2.46% | activity change, negative = inhibition [3] 1.59% | activity, negative = inhibition [13] 12.4% | Potency [14] > 46 µM | Potency [4] > 46 µM | outcome [5] | Potency [6] | activity change, negative = inhibition [7] 41% [at 2.29 µM] | Potency [9] | Potency [18] | outcome [15] | activation [19] 11.5% | Potency [17] | Potency [11]

c1ccc2c(NC3CCNCC3)nc(-c3ccoc3)nc2c1
active: Potency [2] 15.8 µM
inactive: Potency [12] > 11.4 µM | activity change, negative = inhibition [1] 8.91% | activity change, negative = inhibition [3] 5.13% | activity, negative = inhibition [13] 7% | Potency [14] > 46 µM | Potency [4] > 46 µM | outcome [5] | Potency [20] | Potency [17] | Potency [11]

CS(=O)(=O)N1CCC2(CCCN(C(=O)Nc3ccccc3)C2)CC1
active: Potency [2] 15.8 µM
inactive: Potency [12] > 11.4 µM | activity change, negative = inhibition [1] -5.5% | activity change, negative = inhibition [3] 11% | activity, negative = inhibition [13] 3.16% | Potency [4] > 46 µM | outcome [5] | Potency [6] | Potency [11]

O=C(c1ccco1)N1CCC[C@@]2(CCN(Cc3ccccc3)C2)C1
-0.541%: max response [10, 22]
active: Potency [21] 2 µM
inactive: activity change, negative = inhibition [1] -5.26% | Potency [2] | activity change, negative = inhibition [3] -3.82% | activity, negative = inhibition [13] -7.43% | Potency [4] > 46 µM | outcome [5] | Potency [6] | Potency [9] | activity change, negative = inhibition [10] 2.21% | Potency [11]
7.17%: max response [10, 23]

CC(=O)N1CCC2(CC1)CN(Cc1ccccc1)C2
-1.86%: max response [10, 23]
-1.63%: max response [10, 22]
inactive: activity change, negative = inhibition [1] 9.85% | Potency [2] | activity change, negative = inhibition [3] 0.306% | activity, negative = inhibition [13] -5.51% | Potency [4] > 46 µM | outcome [5] | Potency [6] | activity change, negative = inhibition [10] -0.469% | Potency [11]
